Residual activity data for seven compounds are collected here from ChEMBL document CHEMBL2218924, “A broad activity screen in support of a chemogenomic map for kinase signalling research and drug discovery” (Biochem J, 2013).

Test [1] deals with Serine/threonine-protein kinase PAK 4 (Homo sapiens) (UniProt O96013). The conditions noted are these: at 1 µM.
Test [2] has the same target. The conditions noted are these: at 10 µM.
Test [3] concerns the target Serine/threonine-protein kinase PAK 5 (Homo sapiens) (UniProt Q9P286). The following applies: at 1 µM.
The target is the same in test [4]. The following applies: at 10 µM.
In test [5] the target is Serine/threonine-protein kinase PAK 6 (Homo sapiens) (UniProt Q9NQU5). The following applies: at 1 µM.
Serine/threonine-protein kinase PAK 6 (Homo sapiens), sequence (Q9NQU5 whole entry, looked up): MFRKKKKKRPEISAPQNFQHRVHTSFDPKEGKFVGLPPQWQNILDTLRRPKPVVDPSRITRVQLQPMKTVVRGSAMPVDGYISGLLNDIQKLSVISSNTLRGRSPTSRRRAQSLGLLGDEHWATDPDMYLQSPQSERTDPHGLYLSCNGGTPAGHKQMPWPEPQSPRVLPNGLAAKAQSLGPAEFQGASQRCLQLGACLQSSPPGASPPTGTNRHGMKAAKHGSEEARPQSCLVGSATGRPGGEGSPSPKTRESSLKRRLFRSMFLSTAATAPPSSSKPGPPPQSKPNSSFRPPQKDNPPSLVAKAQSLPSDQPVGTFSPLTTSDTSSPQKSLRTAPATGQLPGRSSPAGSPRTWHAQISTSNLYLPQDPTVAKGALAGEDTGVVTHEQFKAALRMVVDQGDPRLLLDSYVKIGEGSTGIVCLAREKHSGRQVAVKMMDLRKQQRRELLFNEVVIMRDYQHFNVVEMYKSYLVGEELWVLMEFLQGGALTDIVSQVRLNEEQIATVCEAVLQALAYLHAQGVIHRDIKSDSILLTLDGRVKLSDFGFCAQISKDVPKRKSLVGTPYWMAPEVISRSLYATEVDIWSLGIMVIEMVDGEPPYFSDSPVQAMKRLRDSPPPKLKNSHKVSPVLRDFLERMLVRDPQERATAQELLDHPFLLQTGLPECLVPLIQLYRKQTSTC
Test [6] has the same target. The following applies: at 10 µM.
For test [7], the target named is PAS domain-containing serine/threonine-protein kinase (Homo sapiens) (UniProt Q96RG2). The following applies: at 10 µM.
For test [8], the target named is Activated CDC42 kinase 1 (Homo sapiens) (UniProt Q07912). The following applies: at 1 µM.
Test [9] has the same target. The following applies: at 10 µM.
Test [10] concerns the target ALK tyrosine kinase receptor (Homo sapiens) (UniProt Q9UM73). The conditions noted are these: at 1 µM.
The target is the same in test [11]. The following applies: at 10 µM.
Test [12] concerns the target T1, Activin receptor type-1B (Homo sapiens) (UniProt P36896).
T1 sequence (whole entry): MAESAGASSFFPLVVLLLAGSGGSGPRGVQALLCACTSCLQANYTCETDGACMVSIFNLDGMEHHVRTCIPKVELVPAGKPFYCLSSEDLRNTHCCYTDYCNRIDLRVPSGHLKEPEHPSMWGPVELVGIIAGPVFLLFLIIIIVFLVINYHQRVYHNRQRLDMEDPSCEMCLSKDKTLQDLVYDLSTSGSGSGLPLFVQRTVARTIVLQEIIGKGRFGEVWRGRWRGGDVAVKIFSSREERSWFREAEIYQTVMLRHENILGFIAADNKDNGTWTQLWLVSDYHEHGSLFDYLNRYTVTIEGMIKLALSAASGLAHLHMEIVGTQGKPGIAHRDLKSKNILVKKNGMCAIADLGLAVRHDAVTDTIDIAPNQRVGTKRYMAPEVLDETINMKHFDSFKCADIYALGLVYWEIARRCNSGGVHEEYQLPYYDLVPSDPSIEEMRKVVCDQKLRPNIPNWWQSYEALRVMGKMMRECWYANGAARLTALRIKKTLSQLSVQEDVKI
The conditions noted are these: at 10 µM.

Test [13] has as its target T2, AMP-activated protein kinase (AMPK) alpha-1/beta-1/gamma-1 (Homo sapiens) (UniProt P54619+Q9Y478+Q13131). The following applies: at 1 µM.
Test [14] deals with T2, AMP-activated protein kinase (AMPK) alpha-1/beta-1/gamma-1 (Homo sapiens). The conditions noted are these: at 10 µM.
The target of test [15] is T3, AMP-activated protein kinase, AMPK (Homo sapiens) (UniProt P54646+O43741+P54619+Q9UGJ0+Q9Y478+Q13131+Q9UGI9). The following applies: at 1 µM.
Test [16] concerns the target T3, AMP-activated protein kinase, AMPK (Homo sapiens). The following applies: at 10 µM.
Test [17] deals with T4, NUAK family SNF1-like kinase 1 (Homo sapiens) (UniProt O60285).
T4 sequence (whole entry): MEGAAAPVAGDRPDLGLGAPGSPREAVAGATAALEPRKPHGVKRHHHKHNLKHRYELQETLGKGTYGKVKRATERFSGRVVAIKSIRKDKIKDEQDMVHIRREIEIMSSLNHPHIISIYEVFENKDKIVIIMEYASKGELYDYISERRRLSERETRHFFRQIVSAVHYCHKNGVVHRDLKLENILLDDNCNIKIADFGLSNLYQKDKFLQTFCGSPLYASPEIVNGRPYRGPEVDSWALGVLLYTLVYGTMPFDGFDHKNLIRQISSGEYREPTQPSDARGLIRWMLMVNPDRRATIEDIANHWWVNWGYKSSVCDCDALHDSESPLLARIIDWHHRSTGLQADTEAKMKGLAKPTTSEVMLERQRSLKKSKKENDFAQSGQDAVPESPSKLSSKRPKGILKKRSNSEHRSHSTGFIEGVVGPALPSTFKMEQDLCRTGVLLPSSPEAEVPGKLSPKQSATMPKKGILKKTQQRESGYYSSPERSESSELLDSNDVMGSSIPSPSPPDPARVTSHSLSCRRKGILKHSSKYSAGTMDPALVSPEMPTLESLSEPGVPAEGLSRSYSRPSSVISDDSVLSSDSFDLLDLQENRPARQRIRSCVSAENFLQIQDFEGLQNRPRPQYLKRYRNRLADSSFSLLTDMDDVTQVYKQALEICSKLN
The conditions noted are these: at 10 µM.

Test [18] deals with T5, Mitogen-activated protein kinase kinase kinase 5 (Homo sapiens) (UniProt Q99683).
T5 sequence (whole entry): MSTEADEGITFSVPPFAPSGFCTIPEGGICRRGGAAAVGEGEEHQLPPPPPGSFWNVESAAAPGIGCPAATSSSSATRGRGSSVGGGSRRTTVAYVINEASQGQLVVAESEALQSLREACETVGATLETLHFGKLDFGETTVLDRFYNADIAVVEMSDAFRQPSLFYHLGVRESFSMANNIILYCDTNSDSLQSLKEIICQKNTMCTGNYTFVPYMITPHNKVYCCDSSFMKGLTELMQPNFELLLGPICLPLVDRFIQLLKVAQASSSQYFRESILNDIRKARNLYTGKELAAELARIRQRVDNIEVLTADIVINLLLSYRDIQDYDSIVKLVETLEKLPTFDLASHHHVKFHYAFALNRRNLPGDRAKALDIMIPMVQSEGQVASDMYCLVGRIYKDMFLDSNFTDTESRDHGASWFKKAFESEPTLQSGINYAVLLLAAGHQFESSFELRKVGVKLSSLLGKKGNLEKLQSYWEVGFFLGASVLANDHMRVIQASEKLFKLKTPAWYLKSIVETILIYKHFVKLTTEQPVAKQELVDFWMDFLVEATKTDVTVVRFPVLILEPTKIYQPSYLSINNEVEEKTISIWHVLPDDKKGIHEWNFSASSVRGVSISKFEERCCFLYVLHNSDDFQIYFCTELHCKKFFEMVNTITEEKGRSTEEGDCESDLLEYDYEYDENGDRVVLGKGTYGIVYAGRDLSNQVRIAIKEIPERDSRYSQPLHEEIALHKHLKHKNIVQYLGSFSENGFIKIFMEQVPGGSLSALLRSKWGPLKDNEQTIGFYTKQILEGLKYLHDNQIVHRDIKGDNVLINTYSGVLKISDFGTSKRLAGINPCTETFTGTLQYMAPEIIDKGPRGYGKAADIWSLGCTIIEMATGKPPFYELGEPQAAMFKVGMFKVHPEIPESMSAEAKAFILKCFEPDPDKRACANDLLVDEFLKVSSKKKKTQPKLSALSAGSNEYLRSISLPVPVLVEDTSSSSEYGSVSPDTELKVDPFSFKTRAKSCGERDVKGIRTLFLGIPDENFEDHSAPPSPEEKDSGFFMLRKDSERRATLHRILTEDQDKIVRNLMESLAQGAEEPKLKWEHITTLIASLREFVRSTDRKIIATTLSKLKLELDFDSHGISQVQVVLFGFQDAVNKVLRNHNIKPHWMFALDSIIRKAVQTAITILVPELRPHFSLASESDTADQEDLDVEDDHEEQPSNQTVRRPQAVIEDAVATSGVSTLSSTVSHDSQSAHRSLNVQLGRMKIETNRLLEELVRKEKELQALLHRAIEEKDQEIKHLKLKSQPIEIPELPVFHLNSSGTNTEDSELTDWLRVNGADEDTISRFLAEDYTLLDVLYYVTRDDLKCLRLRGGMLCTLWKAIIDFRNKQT
The following applies: at 1 µM.

The target of test [19] is T1, Activin receptor type-1B (Homo sapiens). The conditions noted are these: at 1 µM.
Test [20] deals with T4, NUAK family SNF1-like kinase 1 (Homo sapiens). The following applies: at 1 µM.

Serine/threonine-protein kinase PAK 4 (Homo sapiens), sequence (O96013 whole entry, looked up): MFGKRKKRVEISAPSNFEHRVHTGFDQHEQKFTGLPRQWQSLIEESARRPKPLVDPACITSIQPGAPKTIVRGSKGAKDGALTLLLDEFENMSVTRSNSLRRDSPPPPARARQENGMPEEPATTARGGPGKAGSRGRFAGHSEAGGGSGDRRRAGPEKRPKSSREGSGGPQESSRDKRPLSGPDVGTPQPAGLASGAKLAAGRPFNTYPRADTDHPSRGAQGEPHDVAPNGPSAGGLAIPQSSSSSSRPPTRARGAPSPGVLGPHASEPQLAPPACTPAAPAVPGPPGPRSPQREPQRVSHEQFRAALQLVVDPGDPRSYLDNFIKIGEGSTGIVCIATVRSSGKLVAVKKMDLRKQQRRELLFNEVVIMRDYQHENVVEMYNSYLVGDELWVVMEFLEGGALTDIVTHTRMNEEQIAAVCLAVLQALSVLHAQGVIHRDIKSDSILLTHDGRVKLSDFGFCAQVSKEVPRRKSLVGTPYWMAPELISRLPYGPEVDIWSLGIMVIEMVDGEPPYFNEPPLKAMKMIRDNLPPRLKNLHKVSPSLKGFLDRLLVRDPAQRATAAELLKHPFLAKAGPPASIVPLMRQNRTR
ALK tyrosine kinase receptor (Homo sapiens), sequence (Q9UM73 19-1620 limits assumed): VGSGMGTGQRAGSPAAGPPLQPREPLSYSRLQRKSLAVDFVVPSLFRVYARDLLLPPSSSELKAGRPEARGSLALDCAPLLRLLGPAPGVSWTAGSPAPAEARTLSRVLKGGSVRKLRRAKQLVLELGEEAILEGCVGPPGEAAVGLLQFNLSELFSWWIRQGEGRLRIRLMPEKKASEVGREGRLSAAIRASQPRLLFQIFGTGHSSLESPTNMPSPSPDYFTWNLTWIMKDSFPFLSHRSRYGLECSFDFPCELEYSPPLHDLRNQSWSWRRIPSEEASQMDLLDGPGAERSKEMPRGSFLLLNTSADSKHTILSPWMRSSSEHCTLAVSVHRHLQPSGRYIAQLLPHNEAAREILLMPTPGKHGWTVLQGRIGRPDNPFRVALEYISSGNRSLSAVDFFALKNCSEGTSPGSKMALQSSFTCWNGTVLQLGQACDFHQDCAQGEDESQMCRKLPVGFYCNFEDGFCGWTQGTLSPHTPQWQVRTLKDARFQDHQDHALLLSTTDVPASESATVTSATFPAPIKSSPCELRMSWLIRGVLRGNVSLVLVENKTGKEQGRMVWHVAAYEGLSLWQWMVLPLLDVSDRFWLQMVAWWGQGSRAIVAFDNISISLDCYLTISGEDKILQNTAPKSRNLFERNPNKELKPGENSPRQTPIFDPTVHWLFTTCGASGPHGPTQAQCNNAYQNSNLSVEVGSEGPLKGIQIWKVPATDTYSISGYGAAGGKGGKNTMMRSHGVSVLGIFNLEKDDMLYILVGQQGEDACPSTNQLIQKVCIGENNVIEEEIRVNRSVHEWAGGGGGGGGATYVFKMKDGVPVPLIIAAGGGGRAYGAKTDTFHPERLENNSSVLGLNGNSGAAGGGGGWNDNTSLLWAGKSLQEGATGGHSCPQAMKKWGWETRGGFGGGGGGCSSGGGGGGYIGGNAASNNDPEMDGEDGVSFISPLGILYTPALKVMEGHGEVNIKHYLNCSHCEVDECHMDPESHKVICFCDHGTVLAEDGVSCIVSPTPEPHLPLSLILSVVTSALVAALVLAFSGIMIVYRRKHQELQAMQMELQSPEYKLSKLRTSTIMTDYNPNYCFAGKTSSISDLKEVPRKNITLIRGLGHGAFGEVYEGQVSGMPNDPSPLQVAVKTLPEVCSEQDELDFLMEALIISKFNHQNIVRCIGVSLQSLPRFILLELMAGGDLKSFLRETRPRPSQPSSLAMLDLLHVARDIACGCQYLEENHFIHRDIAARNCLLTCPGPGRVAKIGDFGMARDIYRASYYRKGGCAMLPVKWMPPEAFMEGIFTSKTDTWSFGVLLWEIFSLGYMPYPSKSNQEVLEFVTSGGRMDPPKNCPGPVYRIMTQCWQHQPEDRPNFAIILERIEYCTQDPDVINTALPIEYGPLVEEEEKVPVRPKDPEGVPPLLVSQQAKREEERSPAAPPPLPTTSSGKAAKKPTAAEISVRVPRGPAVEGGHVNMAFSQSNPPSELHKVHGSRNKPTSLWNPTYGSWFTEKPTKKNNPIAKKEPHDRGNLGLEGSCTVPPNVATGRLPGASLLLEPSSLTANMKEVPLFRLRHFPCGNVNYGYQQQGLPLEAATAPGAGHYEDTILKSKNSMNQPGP
T2 sequence (P54619 whole entry): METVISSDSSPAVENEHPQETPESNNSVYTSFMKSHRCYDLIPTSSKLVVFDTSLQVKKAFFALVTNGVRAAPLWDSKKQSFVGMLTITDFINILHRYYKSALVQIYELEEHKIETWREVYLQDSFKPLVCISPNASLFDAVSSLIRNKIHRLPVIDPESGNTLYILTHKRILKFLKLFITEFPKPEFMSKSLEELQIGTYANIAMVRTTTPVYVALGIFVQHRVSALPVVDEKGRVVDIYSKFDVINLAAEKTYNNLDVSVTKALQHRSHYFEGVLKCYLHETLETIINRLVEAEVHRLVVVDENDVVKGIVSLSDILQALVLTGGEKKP
T2 sequence (Q13131 whole entry partner): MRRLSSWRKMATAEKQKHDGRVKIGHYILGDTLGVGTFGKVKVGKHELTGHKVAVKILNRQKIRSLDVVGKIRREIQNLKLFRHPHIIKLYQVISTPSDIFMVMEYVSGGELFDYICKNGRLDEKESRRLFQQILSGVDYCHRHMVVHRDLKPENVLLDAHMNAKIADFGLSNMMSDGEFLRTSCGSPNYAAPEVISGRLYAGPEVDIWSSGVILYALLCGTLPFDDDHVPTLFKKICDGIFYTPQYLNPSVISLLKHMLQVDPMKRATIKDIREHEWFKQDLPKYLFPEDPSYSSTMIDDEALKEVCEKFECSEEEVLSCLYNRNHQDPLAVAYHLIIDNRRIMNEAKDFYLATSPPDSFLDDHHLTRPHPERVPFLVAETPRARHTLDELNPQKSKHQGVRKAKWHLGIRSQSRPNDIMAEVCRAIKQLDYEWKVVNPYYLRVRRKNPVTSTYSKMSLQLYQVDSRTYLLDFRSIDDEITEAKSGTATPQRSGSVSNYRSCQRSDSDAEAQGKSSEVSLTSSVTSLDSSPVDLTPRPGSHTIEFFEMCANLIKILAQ
T2 sequence (Q9Y478 2-270 partner limits assumed): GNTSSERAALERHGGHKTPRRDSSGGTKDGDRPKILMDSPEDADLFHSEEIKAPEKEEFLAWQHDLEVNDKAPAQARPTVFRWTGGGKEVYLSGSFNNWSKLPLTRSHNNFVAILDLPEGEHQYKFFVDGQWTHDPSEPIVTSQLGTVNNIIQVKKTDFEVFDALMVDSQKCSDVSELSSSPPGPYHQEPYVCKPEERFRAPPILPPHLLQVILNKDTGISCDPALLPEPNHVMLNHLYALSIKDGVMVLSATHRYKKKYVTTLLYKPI
Serine/threonine-protein kinase PAK 5 (Homo sapiens), sequence (Q9P286 whole entry, looked up): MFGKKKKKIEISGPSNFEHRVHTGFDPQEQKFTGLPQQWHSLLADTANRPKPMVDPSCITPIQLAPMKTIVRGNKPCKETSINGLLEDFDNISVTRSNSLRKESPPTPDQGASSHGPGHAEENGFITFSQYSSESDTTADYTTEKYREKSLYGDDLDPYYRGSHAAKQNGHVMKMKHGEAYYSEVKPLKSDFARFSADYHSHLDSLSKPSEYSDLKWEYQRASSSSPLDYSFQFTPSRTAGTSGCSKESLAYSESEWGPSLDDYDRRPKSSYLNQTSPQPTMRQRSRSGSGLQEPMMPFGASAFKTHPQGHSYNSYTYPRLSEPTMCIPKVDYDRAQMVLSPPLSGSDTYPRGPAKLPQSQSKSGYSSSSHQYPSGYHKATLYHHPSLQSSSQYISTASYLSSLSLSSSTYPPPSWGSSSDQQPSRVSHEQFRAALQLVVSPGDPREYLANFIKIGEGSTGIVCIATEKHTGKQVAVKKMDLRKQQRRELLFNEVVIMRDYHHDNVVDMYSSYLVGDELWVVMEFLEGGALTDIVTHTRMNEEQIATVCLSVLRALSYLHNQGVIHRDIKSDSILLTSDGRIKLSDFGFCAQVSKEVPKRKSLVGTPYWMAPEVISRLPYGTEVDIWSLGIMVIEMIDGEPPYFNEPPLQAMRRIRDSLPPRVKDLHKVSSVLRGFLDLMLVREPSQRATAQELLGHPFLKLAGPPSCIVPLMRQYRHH

As to `N#Cc1cnc2cnc(NCc3cccnc3)cc2c1Nc1ccc(F)c(Cl)c1`, the residual activity is 65% in [1]; 18% in test [2]; 11% in [3]; 5% in test [4]; 2% in [5]; 2% in [6]. Moreover, the residual activity worked out at 63% in test [7]; 3% in test [8]; 1% in test [9]; 90% in test [10]; 75% in test [11]; 92% in [12]. The residual activity in test [13] was -2%; in test [14], -1%; in [15], -5%; in test [16], -1%; in test [17], -1%; in test [18], 85%.

As for `CO[C@@H]1[C@H](N(C)C(=O)c2ccccc2)C[C@H]2O[C@]1(C)n1c3ccccc3c3c4c(c5c6ccccc6n2c5c31)C(=O)NC4`, the residual activity in test [1] was 64%; in test [2] it was 43%; in test [3] it was 52%; in test [4], 48%; in test [5], 49%; in [6], 26%. The residual activity in test [7] is 0%; in test [8], 11%; in test [9], -1%; in [10] it was 32%; in test [11], 33%; in test [19], 128%. Further, the residual activity in test [12] is 102%; in test [13] it was 10%; in test [14], 6%; in test [15], 1%; in test [16], 4%; in test [20] it was 7%. In addition, the results for the residual activity in test [17] and in [18] were 7% and 96%, respectively.

Regarding `O=c1c2ccccc2[nH]c(=S)n1CCN1CCC(=C(c2ccc(F)cc2)c2ccc(F)cc2)CC1`, the residual activity in test [1] was found to be 106%; in [2], 99%; in [3] it was 84%; in test [4], 47%; in [5], 82%; in [6], 41%. The residual activity in [7] is 53%; in test [8], 83%; in test [9], 70%; in [10], 81%; in [11], 73%; in test [19], 149%. Also, the residual activity in test [12] was found to be 111%; in test [13] it was 101%; in [14], 84%; in [15] it was 97%; in test [16], 74%; in test [20], 90%. For the same compound, the residual activity is 120% in test [17] and 106% in test [18].

In the case of `CO[C@H]1C[C@@H]2CC[C@@H](C)[C@@](O)(O2)C(=O)C(=O)N2CCCC[C@H]2C(=O)O[C@H]([C@H](C)C[C@@H]2CC[C@@H](O)[C@H](OC)C2)CC(=O)[C@H](C)/C=C(\C)[C@@H](O)[C@@H](OC)C(=O)[C@H](C)C[C@H](C)/C=C/C=C/C=C/1C`, the residual activity in [1] was found to be 89%; in test [2], 88%; in test [3], 97%; in test [4] it was 109%; in test [5], 106%; in test [6], 136%. The residual activity in [8] worked out at 82%; in test [9], 63%; in test [10] it was 82%; in test [11] it was 32%; in test [19] it was 115%; in test [12] it was 110%. Besides, the residual activity in test [13] amounted to 79%; in [15], 93%; in test [16], 107%; in test [20], 99%; in test [17], 96%; in test [18] it was 85%.

For `O=C1NC(=O)c2cc(Nc3ccc(F)cc3)c(Nc3ccc(F)cc3)cc21`, the residual activity in test [1] worked out at 89%; in test [2], 74%; in [3], 98%; in [4], 66%; in test [5], 100%; in [6] it was 64%. Moreover, the residual activity came out at 51% in test [7]; 79% in [8]; 34% in test [9]; 84% in test [10]; 42% in test [11]; 129% in test [19]. The residual activity in test [12] was determined as 88%; in test [13], 93%; in test [14] it was 73%; in test [15], 92%; in test [16] it was 66%; in test [20], 101%. The residual activity in test [17] was 75%; in [18], 110%.

Take `Cc1cc2ncc(-c3ccccc3)nc2cc1C`: the residual activity in [1] is 104%; in test [2] it was 88%; in test [4], 92%; in [5], 94%; in test [6] it was 77%; in test [9], 59%. In addition, the residual activity in [10] turned out to be 82%; in test [11], 60%; in test [13], 105%; in test [14], 74%; in test [20], 92%; in test [17], 94%. For the same compound, the residual activity in test [18] amounted to 78%.

On to `COc1cc2ncc(-c3ccccc3)nc2cc1OC`, for which the residual activity in [2] was determined as 93%; in test [5], 92%; in test [6], 74%; in [7], 93%; in [8], 96%; in [9], 56%. Also, the residual activity in test [13] was determined as 86%; in test [14], 82%; in [16], 75%; in test [17], 77%; in test [18], 83%.
